As a reminder, the AC50 is the concentration giving half of the maximal activity seen.

Outcome and AC50 data for four molecules are collected here from PubChem BioAssay (EPA / NIEHS).

Activity calls are given as the source filed them. How the source made its calls: active means hit-call score of the fitted dose curve at least 0.9, where 1 is the maximum; inactive means score below 0.9.

What all share (conditions): mRNA level, 48 h; actives raise or lower the signal
Read-out in test [1]: Lipoprotein lipase (LPL), LPL (gene 4023)
Kind of test: LTEA_HepaRG_LPL: Life Technologies and Expression Analysis (LTEA) Assay for Lipoprotein lipase (LPL) using HepaRG (AID 2283515). In short, it runs like this: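 Differentiated HepaRG cells, plated 48 h, then exposed 48 h in serum-free induction medium to 8 concentrations (top 100 uM, half-log steps) in 0.5% DMSO, duplicate. LPL mRNA measured by qRT-PCR, normalized to ACTB, GAPDH and POLR2A.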

Read-out in test [2]: MicroRNA 122 (MIR122), gene 406906
Kind of test: LTEA_HepaRG_MIR122: Life Technologies and Expression Analysis (LTEA) Assay for MicroRNA 122 (MIR122) using HepaRG (AID 2283516). Further: the transcript read is the microRNA miR-122. The method, boiled down:
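HepaRG plated 48 h, switched to serum-free induction medium, then treated in duplicate for 48 h (100 uM top, half-log steps, 0.5% DMSO vehicle). RNA isolated, qRT-PCR performed, concentration-response fitted both directions relative to DMSO.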

Read-out in test [3]: matrix metalloproteinase-10 (MMP10), MMP10 (gene 4319)
Kind of test: LTEA_HepaRG_MMP10: Life Technologies and Expression Analysis (LTEA) Assay for matrix metalloproteinase-10 (MMP10) using HepaRG (AID 2283517). The method, boiled down:
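Differentiated HepaRG cells in serum-free induction medium exposed 48 h in duplicate to 8-point half-log series up to 100 uM in 0.5% DMSO. mRNA quantified by qRT-PCR, normalised to ACTB, GAPDH, POLR2A; bidirectional fit versus DMSO.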

Read-out in test [4]: matrix metalloproteinase-3 (MMP3), MMP3 (gene 4314)
Kind of test: LTEA_HepaRG_MMP3: Life Technologies and Expression Analysis (LTEA) Assay for matrix metalloproteinase-3 (MMP3) using HepaRG (AID 2283519). The method, boiled down:
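HepaRG cells (~100,000/well) in serum-free induction medium were dosed in duplicate for 48 h with an 8-point half-log series from 100 uM, 0.5% DMSO. MMP3 mRNA was quantified by Fluidigm TaqMan qRT-PCR, normalized to three housekeeping genes.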

Read-out in test [5]: Paternally Expressed 10 (PEG10), PEG10 (gene 23089)
Kind of test: LTEA_HepaRG_PEG10: Life Technologies and Expression Analysis (LTEA) Assay for Paternally Expressed 10 (PEG10) using HepaRG (AID 2283520). In short, it runs like this:
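HepaRG, 48 h post-plating → serum-free induction medium → 48 h chemical exposure (duplicate, 8-pt, max 100 uM, half-log, 0.5% DMSO) → lysis in RLT → TaqMan qRT-PCR for PEG10, ACTB/GAPDH/POLR2A normalisation.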

Read-out in test [6]: Nuclear factor NF-kappa-B p105 subunit (Homo sapiens) (UniProt P19838)
Kind of test: LTEA_HepaRG_NFKB1: Life Technologies and Expression Analysis (LTEA) Assay for Nuclear Factor Kappa B Subunit 1 (NFKB1) using HepaRG (AID 2283521).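 On Outcome: TaqMan qRT-PCR transcript normalised to ACTB GAPDH and POLR2A housekeeping genes.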 The method, boiled down: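 HepaRG, 48 h exposure; 8-pt half-log series from 100 uM in 0.5% DMSO; duplicates. Readout: NFKB1 mRNA by qRT-PCR (Fluidigm arrays), housekeeping-normalized. Gain/loss fit vs DMSO baseline.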

Read-out in test [7]: Protein phosphatase 2A (PPP2R4), PTPA (gene 5524)
Description: LTEA_HepaRG_PPP2R4: Life Technologies and Expression Analysis (LTEA) Assay for Protein phosphatase 2A (PPP2R4) using HepaRG (AID 2283522). The method, boiled down:
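Readout is PPP2R4 transcript level by microfluidic qRT-PCR after 48 h chemical treatment of human HepaRG liver cells. Concentrations spanned 100 uM downward in half-log steps; gain or loss of signal was fitted relative to DMSO.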

Read-out in test [8]: Phosphatase and tensin (PTEN), PTEN (gene 5728)
Description: LTEA_HepaRG_PTEN: Life Technologies and Expression Analysis (LTEA) Assay for Phosphatase and tensin (PTEN) using HepaRG (AID 2283523). In short, it runs like this: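 HepaRG cells, 48 h after plating, exposed in duplicate for 48 h in serum-free induction medium to 8 half-log concentrations up to 100 uM (0.5% DMSO). PTEN mRNA by qRT-PCR, normalized to ACTB, GAPDH, POLR2A; bidirectional fit versus DMSO.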

Read-out in test [9]: solute carrier (SLC22A1), SLC22A1 (gene 6580)
Kind of test: LTEA_HepaRG_SLC22A1: Life Technologies and Expression Analysis (LTEA) Assay for solute carrier (SLC22A1) using HepaRG (AID 2283524). The method, boiled down: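 Differentiated human HepaRG cells in serum-free induction medium, exposed 48 h in duplicate to 8-point half-log series from 100 µM top in 0.5% DMSO. SLC22A1 mRNA by TaqMan qRT-PCR normalized to ACTB, GAPDH, POLR2A; bidirectional fit versus DMSO.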

Read-out in test [10]: NAD(P)H dehydrogenase [quinone] 1 (NQO1), NQO1 (gene 1728)
Description: LTEA_HepaRG_NQO1: Life Technologies and Expression Analysis (LTEA) Assay for NAD(P)H dehydrogenase [quinone] 1 (NQO1) using HepaRG (AID 2283526). The method, boiled down:
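HepaRG, 48 h post-plating → serum-free induction medium → test chemical 48 h (duplicate, 100 uM top, half-log x8, 0.5% DMSO) → RNA isolation → qRT-PCR, ACTB/GAPDH/POLR2A normalization; bidirectional curve fit vs DMSO baseline.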

Read-out in test [11]: Nuclear factor erythroid 2-related factor 2 (Homo sapiens) (UniProt Q16236)
Kind of test: LTEA_HepaRG_NFE2L2: Life Technologies and Expression Analysis (LTEA) Assay for Nuclear factor erythroid 2-related factor 2 (NFE2L2) Transcription Factor using HepaRG (AID 2283527).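 On Outcome: TaqMan qRT-PCR transcript level normalised to ACTB GAPDH and POLR2A housekeeping genes.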 The method, boiled down:
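Differentiated human HepaRG cells, serum-free induction medium, exposed 48 h in duplicate to eight half-log concentrations up to 100 uM in 0.5% DMSO. NFE2L2 mRNA by Fluidigm TaqMan qRT-PCR, normalised to ACTB, GAPDH, POLR2A; bidirectional change versus DMSO.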

Read-out in test [12]: succinate dehydrogenase complex iron sulfur subunit B (SDHB), SDHB (gene 6390)
Description: LTEA_HepaRG_SDHB: Life Technologies and Expression Analysis (LTEA) Assay for succinate dehydrogenase complex iron sulfur subunit B (SDHB) using HepaRG (AID 2283528). The method, boiled down: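 Readout is SDHB transcript level by qRT-PCR, normalised to three housekeeping genes and fitted bidirectionally against 0.5% DMSO vehicle. Human HepaRG cells were treated for 48 h at up to 100 uM.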

Read-out in test [13]: solute carrier (SLCO1B1), SLCO1B1 (gene 10599)
Kind of test: LTEA_HepaRG_SLCO1B1: Life Technologies and Expression Analysis (LTEA) Assay for solute carrier (SLCO1B1) using HepaRG (AID 2283530). In short, it runs like this:
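Gain or loss of SLCO1B1 mRNA is fitted against the 0.5% DMSO vehicle in human HepaRG liver cells treated 48 h at up to 100 uM in half-log steps. Expression comes from qRT-PCR normalized to endogenous controls.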

Read-out in test [14]: sulfotransferase 2A1 (SULT2A1), SULT2A1 (gene 6822)
Description: LTEA_HepaRG_SULT2A1: Life Technologies and Expression Analysis (LTEA) Assay for sulfotransferase 2A1 (SULT2A1) using HepaRG (AID 2283531). In short, it runs like this: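 Cells were plated and cultured 48 h, switched to serum-free induction medium, then dosed in duplicate for 48 h (8 concentrations, max 100 uM). RNA was isolated and SULT2A1 expression measured by qRT-PCR; gain or loss of signal fitted relative to DMSO.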

Read-out in test [15]: Transforming Growth Factor (TGFA), TGFA (gene 7039)
Kind of test: LTEA_HepaRG_TGFA: Life Technologies and Expression Analysis (LTEA) Assay for Transforming Growth Factor (TGFA) using HepaRG (AID 2283532). The method, boiled down: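 Differentiated HepaRG cells exposed 48 hours in serum-free induction medium, 0.5% DMSO vehicle, 8-point half-log series from 100 uM, in duplicate. TGFA mRNA by TaqMan qRT-PCR, normalised to ACTB, GAPDH, POLR2A; bidirectional fit versus DMSO.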

Read-out in test [16]: Transforming Growth Factor (TGFB1), TGFB1 (gene 7040)
Description: LTEA_HepaRG_TGFB1: Life Technologies and Expression Analysis (LTEA) Assay for Transforming Growth Factor (TGFB1) Transporter using HepaRG (AID 2283533). The method, boiled down: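 Expression change of TGFB1 in human HepaRG cells is measured after a 48 h chemical exposure, up to 100 uM in 0.5% DMSO vehicle. Curves are fitted in both directions relative to the DMSO baseline.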

Read-out in test [17]: TIMP1, TIMP1 (gene 7076)
Description: LTEA_HepaRG_TIMP1: Life Technologies and Expression Analysis (LTEA) Assay for TIMP1 using HepaRG (AID 2283534).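 On Outcome: TaqMan qRT-PCR signal normalized to ACTB GAPDH and POLR2A housekeeping genes.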 In short, it runs like this:
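We dosed human liver HepaRG cultures for 48 hours with up to 100 uM test chemical and measured TIMP1 expression by qRT-PCR. Activity in either direction is fitted relative to the 0.5% DMSO vehicle.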

Read-out in test [18]: MYC, MYC (gene 4609)
Kind of test: LTEA_HepaRG_MYC: Life Technologies and Expression Analysis (LTEA) Assay for MYC using HepaRG (AID 2283518). In short, it runs like this: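 Cells are thawed, plated and cultured 48 h, then treated for 48 h with test chemicals (eight half-log concentrations from 100 uM, 0.5% DMSO vehicle). RNA is isolated and MYC expression quantified by qRT-PCR against three housekeeping genes.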

Read-out in test [19]: Signal transducer and activator of transcription 3 (Homo sapiens) (UniProt P40763)
Kind of test: LTEA_HepaRG_STAT3: Life Technologies and Expression Analysis (LTEA) Assay for Signal transducer and activator of transcription (STAT3) using HepaRG (AID 2283529). The method, boiled down: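 Differentiated HepaRG cells, serum-free induction medium, dosed 48 h in duplicate, 8 half-log concentrations from 100 uM in 0.5% DMSO. STAT3 mRNA by qRT-PCR, normalised to ACTB, GAPDH, POLR2A; bidirectional fit versus DMSO.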

Sequence of Nuclear factor erythroid 2-related factor 2 (Homo sapiens) (Q16236 whole entry, looked up): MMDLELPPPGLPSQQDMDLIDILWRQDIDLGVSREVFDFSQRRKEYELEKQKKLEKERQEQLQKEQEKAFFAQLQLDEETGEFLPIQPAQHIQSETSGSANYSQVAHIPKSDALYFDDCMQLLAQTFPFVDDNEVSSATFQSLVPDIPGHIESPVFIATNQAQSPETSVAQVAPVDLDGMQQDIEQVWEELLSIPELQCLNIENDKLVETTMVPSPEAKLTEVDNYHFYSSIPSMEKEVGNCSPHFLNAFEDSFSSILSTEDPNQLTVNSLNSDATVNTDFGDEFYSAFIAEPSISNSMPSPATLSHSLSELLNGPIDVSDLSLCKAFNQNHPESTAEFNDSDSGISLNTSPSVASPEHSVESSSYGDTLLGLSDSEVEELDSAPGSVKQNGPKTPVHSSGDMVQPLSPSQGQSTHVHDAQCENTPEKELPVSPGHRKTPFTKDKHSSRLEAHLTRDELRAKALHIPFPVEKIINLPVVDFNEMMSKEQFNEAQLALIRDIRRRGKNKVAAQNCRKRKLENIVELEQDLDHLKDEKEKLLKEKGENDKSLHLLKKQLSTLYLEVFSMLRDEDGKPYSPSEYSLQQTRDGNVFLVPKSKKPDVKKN
Sequence of Nuclear factor NF-kappa-B p105 subunit (Homo sapiens) (P19838 whole entry, looked up): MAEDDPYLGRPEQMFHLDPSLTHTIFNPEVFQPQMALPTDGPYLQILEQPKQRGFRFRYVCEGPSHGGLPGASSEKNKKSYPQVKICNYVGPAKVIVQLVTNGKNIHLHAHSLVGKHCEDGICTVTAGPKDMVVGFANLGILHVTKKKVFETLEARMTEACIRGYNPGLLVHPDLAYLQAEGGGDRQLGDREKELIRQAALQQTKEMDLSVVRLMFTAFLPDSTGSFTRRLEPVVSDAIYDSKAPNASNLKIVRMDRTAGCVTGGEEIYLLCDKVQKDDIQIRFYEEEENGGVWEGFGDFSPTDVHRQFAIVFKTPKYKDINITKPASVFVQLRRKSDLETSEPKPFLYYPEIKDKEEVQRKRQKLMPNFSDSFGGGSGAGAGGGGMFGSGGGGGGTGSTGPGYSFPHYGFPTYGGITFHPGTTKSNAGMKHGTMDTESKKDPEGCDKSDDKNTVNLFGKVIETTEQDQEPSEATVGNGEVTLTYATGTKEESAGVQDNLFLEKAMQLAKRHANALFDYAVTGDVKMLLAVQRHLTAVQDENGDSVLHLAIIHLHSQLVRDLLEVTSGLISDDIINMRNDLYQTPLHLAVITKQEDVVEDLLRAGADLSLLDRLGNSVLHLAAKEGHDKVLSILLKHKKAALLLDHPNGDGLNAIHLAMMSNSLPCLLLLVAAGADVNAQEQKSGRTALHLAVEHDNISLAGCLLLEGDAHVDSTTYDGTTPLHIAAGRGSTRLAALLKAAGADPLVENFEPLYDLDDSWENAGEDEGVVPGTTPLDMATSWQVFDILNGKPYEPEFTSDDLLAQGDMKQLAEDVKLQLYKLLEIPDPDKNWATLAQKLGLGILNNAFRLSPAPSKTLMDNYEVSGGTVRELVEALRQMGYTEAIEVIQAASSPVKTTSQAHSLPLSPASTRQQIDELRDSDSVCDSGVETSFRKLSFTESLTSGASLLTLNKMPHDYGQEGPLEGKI
Sequence of Signal transducer and activator of transcription 3 (Homo sapiens) (P40763 whole entry, looked up): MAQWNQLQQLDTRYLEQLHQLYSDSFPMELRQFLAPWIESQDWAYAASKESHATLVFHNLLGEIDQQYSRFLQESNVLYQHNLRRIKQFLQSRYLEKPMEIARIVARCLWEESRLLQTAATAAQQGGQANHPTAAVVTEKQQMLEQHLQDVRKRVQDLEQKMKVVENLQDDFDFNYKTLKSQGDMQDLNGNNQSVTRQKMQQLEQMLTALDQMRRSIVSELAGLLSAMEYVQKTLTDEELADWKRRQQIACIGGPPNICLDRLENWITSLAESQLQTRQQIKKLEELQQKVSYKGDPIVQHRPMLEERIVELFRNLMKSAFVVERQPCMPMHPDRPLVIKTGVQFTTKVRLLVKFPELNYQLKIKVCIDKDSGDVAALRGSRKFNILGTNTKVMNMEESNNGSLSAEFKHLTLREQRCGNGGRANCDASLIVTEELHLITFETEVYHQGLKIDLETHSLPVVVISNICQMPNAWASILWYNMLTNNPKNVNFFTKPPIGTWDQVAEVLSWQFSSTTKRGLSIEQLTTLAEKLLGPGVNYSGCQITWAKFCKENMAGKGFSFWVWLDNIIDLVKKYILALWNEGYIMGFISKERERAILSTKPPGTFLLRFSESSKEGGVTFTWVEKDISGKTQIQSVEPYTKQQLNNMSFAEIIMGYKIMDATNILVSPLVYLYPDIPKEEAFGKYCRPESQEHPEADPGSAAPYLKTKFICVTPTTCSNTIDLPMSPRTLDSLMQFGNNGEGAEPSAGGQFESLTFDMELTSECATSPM

With `O=c1c(-c2ccc(O)cc2)coc2cc(O)cc(O)c12`, the call in test [1], in test [2], in test [3], in test [4], in test [5] and in test [6] was inactive. Further, the molecule was classed as inactive in test [7], in test [8], in test [9], in test [10], in test [11] and in test [12]. In addition, the result in test [13], in test [14], in test [15], in [16] and in test [17] was inactive.
Consider `CC(C)(C)c1cc(/C=C2\SC(N)=NC2=O)cc(C(C)(C)C)c1O`, for which the result in [1], in test [5] and in test [12] was inactive. Moreover, the AC50 in test [2] was 94.3 µM (active); in test [3], 49.9 µM (active); in [18], 28.9 µM (active); in test [6] it was 93.6 µM (active); in test [7], 96.5 µM (active); in [8], 18.4 µM (active). Besides, the AC50 in test [9] was 25.3 µM (active); in test [10], 15.8 µM (active); in test [11], 22.7 µM (active); in test [13], 24.9 µM (active); in test [14], 93.6 µM (active); in [15], 22.6 µM (active). The AC50 is 4.43 µM (active) in [16] and 33.8 µM (active) in test [17].
Turning to `NCc1cccc(C2CCN(C(=O)c3ccc(C#Cc4ccccc4F)o3)CC2)c1`, the result in test [1], in test [3], in test [18], in [4], in [7] and in test [8] was inactive. Also, the call in test [10], in test [11], in test [12], in [19] and in test [16] was inactive. Besides, the half-maximal activity concentration (AC50) in [2] was 97.8 µM (active); in test [5] it was 24.7 µM (active); in test [9] it was 92.6 µM (active); in test [13] it was 88.5 µM (active); in [14], 92.9 µM (active); in test [17], 85.9 µM (active).
With `OC12N=C(c3ccccc3)SC1Cc1cc(Cl)ccc12` (stereo not given), the AC50 in [1] is 1.52 µM (active); in test [2] it was 12.1 µM (active); in test [3], 72.8 µM (active); in test [5] it was 11.8 µM (active); in [9], 40.5 µM (active); in test [13], 32.9 µM (active). For the same molecule, in test [14], the AC50 is 14 µM (active). For the same molecule, the result in test [7], in [8], in test [10], in test [11], in test [12] and in test [16] was inactive. Also, the call in test [17] was inactive.
